Only some compounds are listed: those with a hit (about 19% of all), similar ones and a draw of the others.
TDP1 cell CPT: growth inhibition of DT40 Tdp1-/-;hTDP1 cells with camptothecin (screen for TDP1 inhibitors); chicken DT40 Tdp1-/-;hTDP1 cells + 20 nM CPT, ATP luminescence, 48 h; Potency, µM (titrated, usually from 46.2 µM), for the others: at the highest dose activity change, negative = growth inhibition, most hits filed as inhibitors; 12% of 420,000 active; further: potency means the concentration at half of the fitted maximal effect; nearly all actives have a fitted effect of over 55% in size
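Chicken DT40 Tdp1-/- cells complemented with human TDP1, 400 cells/well, exposed to compounds plus 20 nM camptothecin for at least 48 h at 37 C; viability read as ATP content by CellTiter-Glo luminescence.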
IL-1B inflam inh: blocks inflammasome-driven IL-1 beta release. AID 743279. activity change, % at 57.5 µM. THP-1 LPS/ATP IL-1B secretion, AlphaLISA, 16 h; hits give low values. 4.7% of 360,000 active; in the data active means activity change below about -50%; inconclusive means mostly about -30% to -49%
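THP-1 cells pretreated 1 hr with compounds (up to 57.5 uM final), then stimulated with LPS (250 ng/mL final) plus ATP (1.25 mM final); secreted IL-1B measured by AlphaLISA after 16 hr, decreased signal indicating inhibition.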
HT1080 IDH1KD tx: HT-1080 IDH1 knockdown cell toxicity (counter line); 2% of 360,000 active; HT-1080 IDH1 knockdown viability, ATP luminescence, 48 h; AID 686971; Potency, µM (titrated, usually from 46.1 µM), for inactives: at the top dose activity, negative = toxicity, most hits filed as cytotoxic;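 further: potency means the concentration at half of the fitted maximal effect; 0% = DMSO wells and -100% = cell-free medium wells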
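Assay cells: HT-1080 with IDH1 knockdown, 750 per well, RPMI/5% FBS. Exposure: 48 h at 37 °C following 2 h pre-incubation. Read: CellTiter-Glo luminescence; fitted concentration-response, curve class assigned.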
HT1080-NT tox: kills 2HG-producing HT-1080-NT fibrosarcoma cells; HT-1080-NT fibrosarcoma viability, CellTiter-Glo ATP luminescence, 48 h; Potency, µM (highest dose often 46.1 µM), without a hit: at the top dose activity, negative = less viability, actives largely listed as cytotoxic; 1.6% of 360,000 active; AID 686970;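 further: NT is the 2HG producing partner of a matched IDH1 knockdown line; potency means the concentration at half of the fitted maximal effect; 0% = DMSO-treated cells and -100% = media-only wells without cells; nearly all actives have a fitted effect of over 55% in size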
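Toxicity toward the 2HG-producing NT line was scored as %Activity, normalised to DMSO and no-cell wells, from CellTiter-Glo luminescence after 48 hours' treatment.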
DT40 TDP1 no CPT: qHTS for Inhibitors of human tyrosyl-DNA phosphodiesterase 1 (TDP1): qHTS in cells in absence of CPT; DT40 Tdp1-/- hTDP1 cells, no CPT, ATP luminescence, 48 h; Potency, µM (highest dose often 46.2 µM), inactives show at the top dose activity change, negative = growth inhibition, hits mostly inhibitors; 15% of 420,000 active; AID 686978, 2013; further: potency means the concentration at half of the fitted maximal effect; nearly all actives have a fitted effect of over 55% in size
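A cellular qHTS used chicken DT40 cells lacking endogenous Tdp1 but carrying stably transfected human TDP1. Compounds were applied without camptothecin, and cell growth kinetics were judged by ATP-dependent luminescence after ≥48 hr.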
* hit, by the source's call; ? = inconclusive; / = not tested or not shown; [ ] = remark or other dose. Unless noted, the call rests on the fitted dose curve; in most records, active means well fitted curve in the direction sought with a large enough effect; inconclusive means small, poorly fitted or top-dose-only effect, or another doubt; inactive means no such curve, though single readings can be large; an effect the other way counts as inactive or inconclusive. Unless noted, on the % scale 0 is the no-effect control and ±100 the full control effect.

SMILES	TDP1 cell CPT	IL-1B inflam inh	HT1080 IDH1KD tx	HT1080-NT tox	DT40 TDP1 no CPT
COc1ccc(S(=O)(=O)Nc2cccc(-c3ccc4nncn4n3)c2)cc1F	2.3µM*	73	2.3µM*	4.6µM*	2.3µM*
O=C(Cn1nnc(-c2ccccc2)n1)NNC(=O)c1ccco1	-1%	-1	13%	-1%	0%
COc1ccccc1NS(=O)(=O)c1cc(NC(=O)c2cnccn2)ccc1N1CCOCC1	-17%	5	-9%	3%	0%
O=C(c1ccc(Cl)c([N+](=O)[O-])c1)N(Cc1ccc(Cl)cc1)C1CCS(=O)(=O)C1 (stereo not drawn)	?	-88*	?	?	23µM*
CCCCCCCCCCCCC/C=C/[C@@H](O)[C@H](CO)NCCCCCCCC	-1%[4.12 µM]	/	/	/	-24%[4.12 µM]
N#CN(Cc1ccccc1)Cc1ccccc1	-22%	-64*	-4%	4%	-12%
CC1(C(=O)NS(=O)(=O)c2cccc(OC(F)F)c2)CCN1C(=O)Cc1cccs1 (stereo not drawn)	-9%	27	0%	16%	6%
Cc1ccccc1Nc1nn2c(=O)c3ccc(C(=O)NCc4cccs4)cc3nc2s1	16µM*	/	/	/	13µM*
COc1ccccc1CN1CCC2(CC1)CCN(S(C)(=O)=O)CC2	-2%	/	/	/	-4%
CCCN1Cc2cccc(C(=O)Nc3ccc(CN4CCCC4)cc3)c2C1=O	-3%	-56*	-25%	-8%	23µM*
Cc1ccnc2nc(C(=O)OCC(=O)Nc3ccc4c(c3)OCCO4)nn12	-12%	5	11%	10%	-6%
Brc1cccc(-c2nnc3sc(CNCc4ccco4)cn23)c1	?	-6	-5%	-5%	?
C=CCN(CC=C)S(=O)(=O)c1ccc(C(=O)Nc2nnc(COC)o2)cc1	?	0	?	-21%	16µM*
CCC1CCCCN1C(=O)CCCOc1ccccc1 (stereo not drawn)	23µM*	-6	3%	8%	?
Cc1cccnc1C(NC(=O)C1CCN(CCCOc2ccccc2)CC1)c1ccc(F)cc1 (stereo not drawn)	?	-17	-5%	-9%	?
CCN(CC(=O)NC(=O)NCc1ccco1)Cc1nc2ccccc2c(=O)[nH]1	4.6µM*	7	-3%	-3%	4.6µM*
CC(=O)NC(C(=O)c1ccccc1)C(=O)c1ccccc1	-11%	2	11%	8%	-11%
Cc1cc(C)cc(NC(=O)Cn2c(=O)n(-c3ccc(C)c(C)c3)c(=O)c3oc4ccccc4c32)c1	8%	/	/	/	4%
Cc1cc(=O)oc2cc(OCc3ccc(C(=O)N4CCN(c5ccccc5)CC4)cc3)ccc12	?	-7	-1%	-9%	?
CCOC(=O)C1CCN(C(=O)c2sc3nc(-c4ccccc4)cn3c2C)CC1	?	10	-3%	2%	18µM*
CN(C)c1ccc(N=NS(=O)(=O)O)cc1	22µM*	/	/	/	24µM*
CCOC(=O)c1cccc(NS(=O)(=O)c2cc3c(cc2C)NC(=O)CO3)c1	18µM*	/	/	/	18µM*
Cn1c(=O)c(Nc2ccc(O)cc2)c2c3c(cccc31)C(=O)c1ccccc1-2	3.7µM*	?	-19%	-23%	2.6µM*
O=C(Nc1cccc(-c2nc3ccccc3[nH]2)c1)c1ccco1	?	0	1%	8%	?
Cc1cccc(C)c1OC(=O)CSc1nnc(-c2ccc3c(c2)OCO3)o1	-21%	/	/	/	-18%
SMILES	TDP1 cell CPT	IL-1B inflam inh	HT1080 IDH1KD tx	HT1080-NT tox	DT40 TDP1 no CPT
COc1cc(C(=O)N(C(C)C)C2CCCCC2)cc(OC)c1OC	12µM*	21	2%	2%	10µM*
Cc1ccc(-n2c(Cc3ccccc3)nnc2SCc2nc(-c3cccs3)no2)cc1C	?	/	/	/	23µM*
O=C(CCNS(=O)(=O)c1cccs1)N1CCN(c2cccc(Cl)c2)CC1	?	-12	0%	-18%	?
CCNc1c(NS(=O)(=O)c2ccc([N+](=O)[O-])cc2)c(=O)oc2ccccc12	?	17	4%	0%	?
Cc1nc2ccccc2n1/N=C/c1ccc([N+](=O)[O-])s1	3.7µM*	?	?	?	5.2µM*
COc1ccc(/C(C)=N/NC(=O)CNC(=O)COc2ccccc2)c(OC)c1	-4%	-4	-1%	4%	2%
Cc1ccc(S(=O)(=O)N(C)C)cc1NC(=O)C1CCCCC1	-1%	34	17%	24%	-13%
CCOc1ccc(CSC2=NCCN2)cc1[N+](=O)[O-]	?	-61*	?	-29%	16µM*
COc1cccc(-c2nnc(NC(=O)c3ccccc3Br)o2)c1	?	-29	?	?	?
CN(c1ccc(F)cc1)S(=O)(=O)c1ccc(Cl)c(C(=O)NCC2(N3CCOCC3)CCCCC2)c1	7.3µM*	?	-5%	0%	7.3µM*
COc1ccc(Cn2c(C)cc3c(c2=O)C(c2cccs2)C(C#N)=C(N)O3)cc1OC (stereo not drawn)	-11%	6	-17%	-1%	-7%
Cc1ccc(-n2cc(CNCCCn3cccn3)c(-c3cccc(C)c3)n2)cc1	13µM*	-99*	?	?	16µM*
CCOC(=O)c1c(NC(=O)CN(C)C)sc(C(=O)N(CC)CC)c1C	-4%	-5	8%	14%	-12%
Cc1nc(C)c(-c2ccc(SCC(=O)Nc3ccc(F)c(F)c3)nn2)s1	13µM*	/	/	/	9.2µM*
Cc1cc(C)n(-c2cc(-c3ccccc3)nc(C)n2)n1	16µM*	-6	-1%	2%	?
O=C(NNC(=O)c1ccc([N+](=O)[O-])cc1)c1ccc(Br)cc1	-47%	-11	-3%	-4%	-25%
CCN(CC)S(=O)(=O)c1cccc(C(=O)OCC(=O)NCc2ccccc2OC)c1	-5%	20	-6%	-10%	-16%
CC(=O)c1c(O)cc(O)cc1CC(=O)O	8%	-1	-3%	1%	5%
CC(=O)Nc1ncc(Cc2ccc(Cl)cc2Cl)s1	?	24	-1%	-1%	-2%
O=C(CSc1nc2ccccc2o1)Nc1ccc(N2CCOCC2)c(Cl)c1	-28%	12	15%	8%	?
OCCC1CN(Cc2cnc(-c3ccc(Cl)cc3)nc2)CCN1C1CCCCC1 (stereo not drawn)	?	/	-12%	-2%	21µM*
